Abeta rescue – qHTS for compounds that reverse cellular toxicity of Amyloid beta (A-beta) peptide in yeast: Primary Screen. actives 0.063% (n = 410,000). Potency, µM (highest dose often 46.1 µM), usual class: activators. yeast expressing A-beta42, growth rescue, OD600, 48 h; response scale: 0% DMSO, 100% iron-clioquinol control; also: nearly all actives have a fitted effect of over 55% in size
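Yeast growth medium received pinned compounds, then yeast cells expressing toxic A-beta were added; plates incubated at 30 C for 48 hr. Growth read as absorbance at 600 nm, normalized to DMSO and equimolar FeCl3 plus clioquinol controls.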
S-ASM inh – Inhibitors of Secretory Acid Sphingomyelinase (S-ASM): qHTS | Sphingomyelin phosphodiesterase (Homo sapiens), P17405 | actives 0.006% (n = 340,000) | Potency, µM (doses to about 57.5 µM), actives largely listed as inhibitors | placental ASM, HMU-PC fluorogenic substrate, 60 min
Target sequence (P17405 47-631 limits assumed): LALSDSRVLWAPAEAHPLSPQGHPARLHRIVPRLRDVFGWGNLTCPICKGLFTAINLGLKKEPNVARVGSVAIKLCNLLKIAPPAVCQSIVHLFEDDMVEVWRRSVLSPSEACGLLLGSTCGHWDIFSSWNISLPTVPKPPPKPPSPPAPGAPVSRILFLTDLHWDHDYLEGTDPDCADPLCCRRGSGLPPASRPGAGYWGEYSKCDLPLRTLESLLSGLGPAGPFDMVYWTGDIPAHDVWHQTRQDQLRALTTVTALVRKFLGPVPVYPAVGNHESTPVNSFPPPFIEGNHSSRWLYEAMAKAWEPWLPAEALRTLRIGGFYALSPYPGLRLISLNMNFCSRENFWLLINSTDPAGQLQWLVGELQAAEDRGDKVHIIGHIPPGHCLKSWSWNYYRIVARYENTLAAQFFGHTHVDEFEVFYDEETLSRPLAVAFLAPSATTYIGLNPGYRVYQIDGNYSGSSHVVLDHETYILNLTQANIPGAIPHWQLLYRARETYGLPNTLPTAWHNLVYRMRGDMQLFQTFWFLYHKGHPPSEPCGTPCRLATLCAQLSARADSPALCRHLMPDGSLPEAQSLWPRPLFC
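qHTS format. ASM enzyme prepared from human placenta hydrolyses the fluorogenic substrate HMU-PC0 (9 uM final) over 60 min at 37 °C after a 10 min compound preincubation.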
aSyn rescue – qHTS of alpha-syn Inhibitors. Yeast expressing alpha-synuclein, growth rescue, BacTiter-Glo, 24 h. Potency, µM (series often up to 46.1 µM), actives largely listed as activators. actives 0.14% (n = 370,000); also: nearly all actives have a fitted effect of over 65% in size
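Readout is rescue of growth in alpha-synuclein-expressing yeast, so inhibitors of toxicity appear as activators. Growth after 24 hr at 30 deg C in galactose medium is quantified by luminescence.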
TDP43 rescue – qHTS of TDP-43 Inhibitors; TDP-43 expressing yeast growth rescue, BacTiter-Glo, 24 h; Potency, µM (highest dose often 46.1 µM), hits mostly activators; actives 1.8% (n = 410,000); AID 652104, 2013; also: nearly all actives have a fitted effect of over 50% in size
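Yeast cells expressing TDP-43 under galactose induction are exposed to compounds for 24 hr at 30 deg C. BacTiter-Glo luminescence measures growth, so protective compounds score as activators.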
Rango dissoc inh – qHTS Assay for Inhibitors of RanGTP induced Rango (Ran-regulated importin-beta cargo) - Importin beta complex dissociation. Snurportin-1 (Homo sapiens) + GTP-binding nuclear protein Ran (Homo sapiens) + Importin …. Biochemical FRET Rango-importin beta, RanGTP-induced dissociation. Potency, µM (series often up to 46.1 µM). actives 0.071% (n = 340,000); calls by dose curve; also: nearly all actives have a fitted effect of over 45% in size
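Compounds sat 5 min at room temperature with 0.1 uM Rango biosensor plus 0.25 uM importin beta, then FRET pre-read. RanGTP-RCC1 (0.6 uM Ran, 2mM GTP, 0.2 uM RCC1) added for 45 min, and the CFP/YFP post-read measured blocked complex dissociation.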
Rango complex inh – qHTS Assay for Inhibitors of Rango (Ran-regulated importin-beta cargo) - Importin beta complex formation; Importin subunit beta-1 (Homo sapiens), Q14974; Rango CFP/YFP FRET sensor + importin beta, 45 min; Potency, µM (top dose mostly 92.2 µM); actives 0.031% (n = 340,000); AID 540263, 2011; calls by dose curve; also: nearly all actives have a fitted effect of over 15% in size
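FRET biosensor (snurportin 1 IBB flanked by EYFP and cerulean), 50 nM, with compound 5 min, then 0.125 microM importin beta in PBS, 1 mM DTT, 0.02% Tween-20, 0.1% BSA. CFP/YFP ratio read after 45 min at room temperature; pre-read flags interference.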
A number is an active result; . = inactive; ? = inconclusive; / = no result shown; [ ] = remark or other dose. An excerpt weighted towards active compounds, which were near 2% of everything screened. Unless noted, calls follow the shape of the dose curve; as a rule, active = well fitted curve in the direction sought with a large enough effect; inconclusive = small, poorly fitted or top-dose-only effect, or another doubt; inactive = no such curve, though single readings can be large; an effect the other way counts as inactive or inconclusive.

SMILES	Abeta rescue	S-ASM inh	aSyn rescue	TDP43 rescue	Rango dissoc inh	Rango complex inh
Cn1nnc2c(N3CCN(c4cccc(Cl)c4)CC3)ncnc21	.	/	/	.	/	/
Clc1ccc(-c2nnc(CSc3nnc(-c4cccs4)n3Cc3ccccc3)o2)cc1	.	.	?	18µM	.	.
COc1ccc(C(=O)NNC(=S)NC(=O)C(C)(C)C)cc1	5.6µM	.	?	.	.	.
Cc1ccc(Cl)cc1NC(=O)COC(=O)CC1CCCCC1	?	.	.	12.6µM	.	.
COc1ccccc1CNC(=O)Cn1nc(C)n2cccc2c1=O	.	/	/	.	/	/
CCC(=O)NC(=S)Nc1ccc(NC(=O)COc2ccc(Cl)c(C)c2)cc1	.	.	.	.	.	.
CC(=O)c1cccc(NC(=O)c2cnn(-c3ccccc3)c2C)c1	?	.	.	14µM	.	?
CCc1ccccc1NC(=O)C1C(c2ccccc2)C1(Cl)Cl (stereo not given)	.	.	.	.	.	.
Cc1ccc2[nH]c(=O)c(C(c3nnnn3Cc3ccccc3)N3CCc4ccccc43)cc2c1 (stereo not given)	.	.	.	.	?	?
Cc1ccc(-c2csc3nc[nH]c(=S)c23)cc1	.	.	.	17.8µM	.	.
c1ccc(-c2ncnc3ccccc23)cc1	.	.	.	13µM	.	.
CCC[n+]1c(/C=C/c2c(OC)cc(OC)cc2OC)ccc2ccccc21	/	/	.	/	/	/
Cc1ccc(O)c(C(=O)CC(=O)c2cccc(F)c2)c1	.	.	15.8µM	.	.	.
CCc1noc(C)c1C(=O)Nc1nc(-c2cccs2)cs1	.	.	.	13µM	.	.
Clc1ccc(-c2cc3ccccc3nc2N2CCOCC2)cc1	.	.	.	17.8µM	.	.
CCCCOc1ccc(C(C)NC(=O)CN2C(=O)CSc3ccc(S(=O)(=O)N4CCOCC4)cc32)cc1 (stereo not given)	.	/	/	.	/	/
COc1ccc([C@H]2CC(=O)C=C(c3cc(Cl)ccc3OC)C2)cc1	.	.	.	?	.	.
CCCCSCCCNC(=O)c1cn(C)c2ccc(S(=O)(=O)N3CCCCC3)cc2c1=O	.	/	/	.	/	/
CC(=O)c1ccc(Oc2ccc(C(C)=O)cc2)cc1	.	.	.	22.4µM	.	.
CCOCCCNC(=S)N1CCN(c2nc(-c3ccccc3)cs2)CC1	?	.	.	20µM	.	.
Cc1c(O)c2c(c(C(=O)/C=C/c3ccccc3)c1O)OC(C)(C)C=C2	/	/	.	/	/	/
CCc1ccc(C2C(C#N)=C(N)SC(N)=C2C#N)s1	?	.	.	.	10.3µM	?
Fc1ccc(Br)cc1SCCc1ccncc1	.	.	.	11µM	.	.
COc1ccccc1-c1cc(C(F)(F)F)nc(S(=O)(=O)CCCC(=O)Nc2ccccc2F)n1	.	/	/	.	/	/
Cc1c(C(=O)OC(C)C(=O)N(C)Cc2ccccc2)oc2ccccc12 (stereo not given)	.	.	.	35.5µM	.	.
Cc1nn(C)c(C(=O)N/N=C/c2cccc(Oc3ccccc3)c2)c1Br	.	.	.	4.47µM	.	.
CCc1nnc(NC(=O)c2ccc(S(=O)(=O)N(CC)Cc3ccccc3)cc2)o1	?	.	12.6µM	22.4µM	.	.
Cc1nc2ccccc2c(C)c1C(=O)c1ccccc1	.	.	.	14.1µM	.	.
Cc1ccc(/C=C/C(=O)O)cc1S(=O)(=O)N1CCCc2ccccc21	.	.	.	?	.	.
CC1CCN(C(=O)Cn2cc(SCc3ccccc3)c3ccccc32)CC1	.	/	/	.	/	/

Source: PubChem (National Center for Advancing Translational Sciences (NCATS))
